# Data as given in PubChem BioAssay AID1347426 (Functional Genomics Laboratory (NCATS/FGL), 2020).
# Out of some 31,000 sequences screened, about 1,400 (4.5%) were called active. This excerpt belongs to a sample that is enriched for actives. Values without a mark were called inactive.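 The calls were made as follows: active = median seed-adjusted z-score above 1 or below -1; inactive = the rest.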
# Experiment: Novel Modifiers of Survival Motor Neuron (SMN) Protein: Gene Identification via Genome-wide siRNA Screen
# Conditions: HEK293T SMN2-luciferase reporter, siRNA knockdown, 72 h; actives lie on both sides
# Text: Spinal muscular atrophy (SMA) is the most common neuromuscular autosomal recessive disorder and one of the leading genetic causes of infant death. SMA results from mutations inducing loss of function or deletion in the survival of motor neuron-1 gene (SMN1), leading to deficiency of the survival motor neuron (SMN) protein. Although a second nearly identical gene, SMN2, is retained in humans, its expression primarily produces an aberrantly spliced isoform that is largely unstable and quickly degraded. We performed a genome-wide RNAi screen using a cell-based reporter assay to identify genes and pathways that modulate SMN protein stability. The screen identified over 200 genes that led to the greatest increase or decrease in luciferase expression.
# Using HEK293T cells stably expressing a luciferase reporter that combines the promoter and splicing based cassettes in tandem with the major portion of the native SMN2 cDNA with luciferase, we performed a genome-wide RNAi screen to identify modulators of SMN protein levels. Luciferase is expressed when full-length SMN protein is generated with luminescence signal proportional to SMN protein levels. Our luciferase-based reporter assay was used to screen Ambion Silencer Select Human Druggable Genome siRNA library (10418 genes, 3 unique siRNAs per gene) using lipid-based reverse transfection.
# Briefly, 1 pmol of each siRNA was spotted to a well of a 384-well plate (Corning, Corning, NY) and 20 microL of serum-free DMEM containing […] of Lipofectamine RNAiMax (Life Technologies, Carlsbad, CA) was then added to each well. Transfected cells were maintained at 37 degrees C in 5% CO2 for 72 hours, 20 microL of ONE-Glo Reagent (Promega) was added to wells for luciferase quantification. Raw luminescence reads were normalized to Ambion(R) Silencer(R) Negative Control #2 siRNA, then log10 transformed. A robust statistical measure of median absolute deviation (MAD) to standardize siRNA activities from each screen. Common Seed Analysis was used to help prioritize clean hits as opposed to those appearing to arise from seed based off-target effects. Candidate modulators were defined as the genes having a MAD score greater than 1.0 or less than -1.0.
row,Sequence,median seed-adjusted z-score
1,CCUGAUUUCUUGUGAUACATT against DNAJC24,-0.0166
2,CAACAUUGGAAAAUACAGATT against LAP3,0.0175
3,CAUCAGAUCUUGAUCAGUUTT against NKTR,-1.1 (active)
4,GCUCUGAGGGAGUAUCGAATT against TROVE2,0.399
5,CGUGCGGACAAUAAGCAAATT against MYO1C,0.566
6,GGACAGCUAUGACUCGGAUTT against DOC2A,0.299
7,CUCUUGUACCAGUUCCUGATT against SLC25A35,-0.762
8,GCACUGCGACUGUACUCUATT against LRRC3B,0
9,CAUUCGCAAAGGAUCGUGATT against PAPSS2,-0.201
10,GCAUUAAUAACAUUACGUUTT against ZNF236,0.683
11,AAGGUAAAAUUGAAGAGUUTT against SERPINB9,0
12,CAUUCUAUGGGAUACCCUATT against SYT4,-0.354
13,CGACACCGGAUAAACCAAATT against HES1,-0.262
14,GUCGAGUAUUCAUCCGAGATT against DHX57,-0.138
15,CGACAUGAUCUCCUACUCATT against ABLIM2,-0.26
16,GAGCCUCUAUUAAUGGACATT against RASSF6,-0.592
17,GGCACAUGGUUAACCUGGATT against GPX4,-1.18 (active)
18,CCUUGUGCGUUACAGAAGATT against SCARA3,-0.05
19,CACCUGUUCUAUCACAGUATT against NOP2,1.15 (active)
20,CGCAUCCAAGAGUACCUUUTT against ZNF229,-0.497
21,GUGCGGUAGCUACUUGUUUTT against RRAD,-0.267
22,GCAUCAUCGGUACCCAGUUTT against MPO,-0.223
23,GGCGAGGCUUUAUAGUUGATT against ZNF589,-0.0897
24,ACUCCUACAUGUACAUUCUTT against KCNE3,-1.33 (active)
25,CCUCCGUCCUGUUUAGGAATT against LCN2,0.123
26,CUCCAUUCCUGGUAUAGAATT against XRCC5,-1.11 (active)
27,GAUCCAAAGUAACUAAACATT against HMGN3,-0.182

row,Sequence,median seed-adjusted z-score
1,GCAAAUCAGAGGUUCAGAUTT against SQLE,-1.14 (active)
2,CAUUCAUCAUCCACCCAGATT against MUPCDH,-0.329
3,GACCCAUGGUAAAAUGCAATT against TWIST1,-0.159
4,AGGUGAUGCAGGACAGAAATT against COL18A1,-0.441
5,GGCACUAUUCUGCUAAGAATT against RAPGEF5,0.529
6,GGAACAUCGAAAUCGUGUATT against DDX6,1.12 (active)
7,ACAUUGUGGUAGCCUUGUATT against LYN,-0.178
8,GGCCUAGUGUAAUCUCCCATT against ZNF774,-0.0834
9,UGAAAGGACUGGAGUCCAATT against OLFM1,-0.103
10,CAACGAUGGUGUACUACAATT against ABCC9,0.376
11,GGAGGCUAAUGGUUGCUUUTT against ARPC1B,0
12,GGUUAUAACGGGACGAUUUTT against KIF5C,0.283
13,GUGAUGUCAUUAGGCAGAATT against CRIP3,1.7 (active)
14,GGUCUACCGGAUUAUCACATT against BRD2,-0.242
15,GGAAGUAUUAGGGUACAAATT against SOS2,0.3
16,CCAGGAGAAAUAUAAGUCATT against ZNF627,0.204
17,GCUUCGUGAGCUUUGAUAATT against BRUNOL5,0.333
18,GGCUUAGGAUGGAGACCUATT against TGDS,-0.196
19,GGACCAUAACUCUUACGUATT against RBM26,-0.967
20,GCACCUUCCGCGUCAUGUUTT against BTBD2,0.0303
21,CAAAUCCAGUGGUGGGUAATT against S100A6,-0.264
22,CCGUAAACUUCAUAACAUUTT against DYRK1A,-1.3 (active)
23,GAUGGAUCUUUACAGUUGATT against METTL4,0.244
24,GGACUACAGCGGACAAGGATT against WDR1,-0.457
25,GCACUGUGCUCGGAAGUUATT against GLS2,-0.793
26,CCCUCACCGUGCAUGAGAATT against ZNF74,1.17 (active)
27,GGGACUCUGUAUUCCCUCUTT against WFDC2,-0.466
